Screening results deposited in PubChem by National Center for Advancing Translational Sciences (NCATS).
HT1080-NT tox: qHTS for induction of synthetic lethality in tumor cells producing 2HG: qHTS for the HT-1080-NT fibrosarcoma cell line; HT-1080-NT fibrosarcoma viability, CellTiter-Glo ATP luminescence, 48 h; AID 686970, 2013; 360,000 tested, 1.6% active; Potency, µM (top dose mostly 46.1 µM), for the others: at the highest dose activity, negative = less viability, usual class: cytotoxic;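 note: NT is the 2HG producing partner of a matched IDH1 knockdown line; 0% = DMSO-treated cells and -100% = media-only wells without cells; nearly all actives have a fitted effect of over 55% in size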
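Compounds were tested in concentration-response format on HT-1080-NT cells for 48 hours at 37 degrees C. Cell viability came from CellTiter-Glo luminescence; curves were classified by r2, response magnitude and activity.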
DT40 TDP1 no CPT: qHTS for Inhibitors of human tyrosyl-DNA phosphodiesterase 1 (TDP1): qHTS in cells in absence of CPT. 420,000 tested, 15% active. DT40 Tdp1-/- hTDP1 cells, no CPT, ATP luminescence, 48 h. Potency, µM (top dose mostly 46.2 µM), for the others: top-dose activity change, negative = growth inhibition, actives largely listed as inhibitors; note: % is set by controls: 0 for no effect and ±100 for the full control effect; nearly all actives have a fitted effect of over 55% in size
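Stably hTDP1-transfected Tdp1-null chicken DT40 cells were treated with library compounds minus camptothecin and grown for at least 48 hr at 37 °C, after which cellular ATP was quantified by luminescence.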
HT1080 IDH1KD tx: qHTS for induction of synthetic lethality in tumor cells producing 2HG: qHTS for the HT-1080-IDH1KD cell line. HT-1080 IDH1 knockdown viability, ATP luminescence, 48 h. Potency, µM (titrated, usually from 46.1 µM), without a hit: at the highest dose activity, negative = toxicity, hits mostly cytotoxic. 360,000 tested, 2% active;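 note: 0% = DMSO wells and -100% = cell-free medium wells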
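In this qHTS, HT-1080 cells depleted of IDH1 are exposed for 48 h at 37 °C to compound titrations. Toxicity is scored from CellTiter-Glo luminescence, with DMSO as full viability and medium alone as none.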
TGFb SMAD3 inh: qHTS for Inhibitors of TGF-b | 410,000 tested, 1.2% active | HepG2 CAGA-GFP TGF-b/SMAD3 reporter, GFP fluorescence, 18 h; TGF-beta stimulated, 500 pg/mL final | Potency, µM (top dose mostly 46.1 µM), for the others: at the highest dose activity, negative = inhibition, actives largely listed as inhibitors; note: % is set by controls: 0 for no effect and ±100 for the full control effect; nearly all actives have a fitted effect of over 65% in size
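Using HEPG2 CAGA-GFP reporter cells at 1000 cells/well, we pinned test compounds, stimulated with recombinant TGF-beta (500 pg/mL final) and measured total well GFP after 18 h.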
HepG2 viability: qHTS for Inhibitors of TGF-b: Cytotox Counterscreen | HepG2 CAGA-GFP viability, ATP luminescence, 18 h | Potency, µM (titrated, usually from 46.1 µM), for inactives: at the highest dose activity change, negative = cytotoxicity, most hits filed as cytotoxic | 410,000 tested, 0.76% active | AID 588856, 2011
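CellTiter-Glo luminescence gave cytotoxicity after 18 hours at 37 degrees C. The cells were HepG2 CAGA-GFP in 1% FBS DMEM, stimulated with 500 pg/mL TGF-beta after compound addition. %Activity was normalised to no-cell wells (complete cell-killing) and DMSO (no toxicity), and curves were fitted and classified.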
DT40 TDP1 CPT: qHTS for Inhibitors of human tyrosyl-DNA phosphodiesterase 1 (TDP1): qHTS in cells in presence of CPT; chicken DT40 Tdp1-/-;hTDP1 cells + 20 nM CPT, ATP luminescence, 48 h; Potency, µM (top dose mostly 46.2 µM), for the others: top-dose activity change, negative = growth inhibition, actives largely listed as inhibitors; 420,000 tested, 12% active; note: % is set by controls: 0 for no effect and ±100 for the full control effect; nearly all actives have a fitted effect of over 55% in size
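Chicken DT40 Tdp1-/- cells stably complemented with human TDP1 were seeded at 400 cells/well in medium containing 20 nM camptothecin, exposed to pin-transferred compounds, and grown at 37 °C for at least 48 hr. Viability was read as ATP luminescence.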
* marks the source's active call; other numbers are inactive results; ? = inconclusive; · = no result shown. Only some compounds are listed: those with a hit (about 17% of all), similar ones and a draw of the others. Calls come from the whole dose curve; as a rule, active = well fitted curve in the direction sought with a large enough effect; inconclusive = small, poorly fitted or top-dose-only effect, or another doubt; inactive = no such curve, though single readings can be large; an effect the other way counts as inactive or inconclusive. Potency is the fitted concentration of half-maximal effect.

SMILES	HT1080-NT tox	DT40 TDP1 no CPT	HT1080 IDH1KD tx	TGFb SMAD3 inh	HepG2 viability	DT40 TDP1 CPT
CCOC(=O)c1c(NC(C)=O)c2c3c(sc2n1Cc1cc(C)ccc1C)CCCC3	·	?	·	·	-3.0%	5.8µM*
O=[N+]([O-])c1ccc(Nc2nc(N/N=C\c3ccc4c(c3)OCO4)nc(N3CCCCC3)n2)cc1	-14.9%	16.4µM*	-5.0%	6.4%	1.4%	20.6µM*
CCN1CCN(C(=O)c2c(C)nn(-c3ccc(F)cc3)c2-n2cccc2)CC1	·	·	·	2.3%	-23.5%	·
OC(c1ccc(F)cc1)c1nc(-c2cnc3ccccc3c2)cs1 (configuration not stated)	-8.9%	?	0.0%	33.2%	-12.9%	18.4µM*
COC(=O)c1ccc(C(C(=O)NC2CCCCC2)N(C(=O)Cc2cccs2)C2CC2)cc1 (configuration not stated)	3.9%	10.3µM*	2.7%	-5.3%	-8.0%	8.2µM*
NS(=O)(=O)c1ccc(CCNC(=O)CN2CCC(Cc3ccccc3)CC2)cc1	-13.3%	16.4µM*	?	-8.9%	-21.0%	?
CCCN(C(=O)CCl)C1=CCCCC1	10.3µM*	13µM*	?	-1.2%	-17.9%	18.4µM*
Cc1nc2ccccc2n1CSc1ccccc1	-0.4%	?	-20.6%	0.9%	2.1%	-28.7%
CCN(C[C@H]1N[C@@](CC)(C(=O)OC)[C@H]2C(=O)N(C)C(=O)[C@@H]12)C(=O)c1ccccc1	5.7%	-4.7%	8.3%	-7.3%	3.0%	-12.3%
CC(=O)N1CCC[C@@]2(CCN(C(c3ccccc3)c3ccccc3)C2)C1	·	-6.9%	·	·	·	10.9%
Cc1ccc(NC(=O)COC(=O)c2cccc(C)c2[N+](=O)[O-])cc1S(=O)(=O)N1CCCCC1	-7.5%	?	-5.1%	-15.2%	-12.7%	16.4µM*
COC(=O)CNC(=O)/C=C/c1ccc(OC)cc1	6.1%	3.5%	18.8%	-15.2%	-9.6%	-7.6%
CC(C)(C)[C@H]1CCC(=O)N([C@H](CN=[N+]=[N-])Cc2ccccc2)CC1	6.3%	20µM*	3.3%	?	-25.7%	14.1µM*
C[C@@](N)(C(=O)O)c1ccc(S(=O)(=O)O)cc1	·	3.0%	·	·	·	4.0%
COc1cc(C(=O)O[C@H]2C/C(C)=C/CC[C@@]3(C)O[C@@H]3[C@H](O)[C@@H]2C(C)C)cc(OC)c1OC	-15.0%	23.1µM*	-0.5%	-20.6%	-28.2%	16.4µM*
CCN1CCN(CCNC(=O)CCc2c(C)c3c(C)nn(-c4ccccc4)c3n(C)c2=O)CC1	?	?	?	-1.2%	-21.5%	?
COC(=O)c1ccc(NC(=O)CC2C(=O)N(c3ccc(Cl)cc3)C(=O)N2Cc2ccco2)cc1 (configuration not stated)	·	18.4µM*	·	?	-40.3%	16.4µM*
COC(=O)c1scc(-c2ccc(C)cc2)c1S(=O)(=O)Nc1ccc(OC(F)(F)F)cc1	·	-8.5%	·	-9.0%	-15.4%	-7.2%
N#Cc1c(NC(=O)CSc2nc(N)cc(=O)[nH]2)sc2c1CCCC2	-10.6%	23.1µM*	-21.9%	-9.6%	-6.3%	?
CCOc1ccccc1NC(=O)c1cc(-c2ccccn2)nc2ccccc12	18.4%	10.3µM*	-0.4%	7.7%	-0.9%	20.6µM*
c1ccc(-c2ccccc2OCCOCCN2CCCCC2)cc1	-2.1%	?	1.3%	11.4%	-38.6%	23.1µM*
CCN(CC(=O)Nc1ccccc1C(F)(F)F)C(=O)CCOc1ccccc1C	1.0%	-54.3%	1.6%	-17.9%	0.0%	-36.2%
C/C(=N\Nc1ccc(S(=O)(=O)N2CCCCC2)cn1)c1cccc(Br)c1	?	3.26µM*	?	?	-0.5%	?
Cc1ccc(C(=O)NCC(c2ccc(F)cc2)N2CCOCC2)cc1 (configuration not stated)	5.5%	6.0%	7.9%	6.4%	3.7%	-0.4%
CN(C(=O)CSc1nc(C2CCCC2)nc2c1c(=O)n(C)c(=O)n2C)c1ccccc1	·	?	·	-12.7%	-2.9%	?
SMILES	HT1080-NT tox	DT40 TDP1 no CPT	HT1080 IDH1KD tx	TGFb SMAD3 inh	HepG2 viability	DT40 TDP1 CPT
C=CCn1c(O)c(N=NC(=O)OC(C)(C)C)c2ccccc21	11.7%	-21.7%	4.5%	18.1%	16.3%	-4.7%
O=C(c1ccc2c(=O)n(Cc3ccc4c(c3)OCO4)c(=S)[nH]c2c1)N1CCCCC1	9.2%	?	9.0%	-18.1%	3.5%	?
Cc1ccc(S(=O)(=O)C(CNC(=O)C(=O)NCc2ccccc2C)c2cccs2)cc1 (configuration not stated)	·	?	·	-16.1%	-14.0%	?
COc1ccc(NC(=O)C2(C)CCN2Cc2cccc(OC)c2F)cc1OC (configuration not stated)	11.9%	13µM*	4.4%	-3.0%	-1.2%	23.1µM*
Cc1ccc(NC(=O)c2cc(-c3cc(F)ccc3OCC3CCCO3)n[nH]2)cc1NS(C)(=O)=O (configuration not stated)	?	14.6µM*	?	-0.3%	-30.7%	14.6µM*
Cc1ccc(NC(=O)/C=C/c2ccco2)cc1S(=O)(=O)N1CCCCCC1	-19.0%	9.2µM*	-29.3%	?	-28.7%	20.6µM*
COc1ccc(OCc2ccc(-c3nc(C#N)c(N4CCCCC4)o3)o2)cc1	·	?	·	1.5%	-27.4%	0.5%
COCCCNc1nccn2ccnc12	23.6%	-2.1%	7.6%	-2.7%	3.5%	11.5%
CCc1cccc(NC(=O)Cn2c(=O)c3cccn3c3ccccc32)c1	-19.1%	?	-23.3%	-0.6%	3.2%	-4.7%
CCc1ccc(NC(=O)COc2cccc(-n3cnnn3)c2)cc1	-3.3%	-19.7%	-7.7%	0.1%	6.7%	1.1%
O=C(Nc1cccnc1)c1ccc(Cl)c(S(=O)(=O)N2CCCC2)c1	10.6%	-22.8%	-1.4%	2.5%	-13.4%	-27.3%
Cc1nonc1C(=O)N/N=C/c1ccccc1	11.4%	-14.5%	1.2%	4.3%	-15.4%	-13.9%
Cc1ccccc1-c1ccccc1CN1[C@@H](C(C)C)COCCS1(=O)=O	0.0%	18.4µM*	-2.3%	?	-11.3%	?
